# CR mimetic SO: yeast age-related superoxide inhibition as caloric restriction mimetic. S. cerevisiae aged cells, superoxide DHE fluorescence; hits give low values. superoxide response (% of plate mean), % at 10 µM. 0.18% of 330,000 active. AID 2690;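 active = superoxide response under a set limit, about three screen SD below normal, cut at about 65% in these data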;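 note: yeast aged for seven days with compound at 30 °C before DHE staining; 100% = average MFI of all compound-treated wells on the plate with controls excluded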
# HIF act: HIF pathway transcriptional activation; activation, % at 7.5 µM (by protocol); U2OS HRE-luciferase reporter, luminescence; normalized: DMSO 0%, desferrioxamine 100%; 0.32% of 300,000 active;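 active = mean activation of at least 10% of the iron chelator positive control signal, with at least half of replicates also reaching 10%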
# AHR activator: activates the human aryl hydrocarbon receptor. P35869. AHR-responsive luciferase reporter cells, luminescence. activation, % at 5 µM. 2.5% of 320,000 active; in the data active = activation above about 47%;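 note: 0% = vehicle wells and 100% = reference agonist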
# PLC-beta3 inh: PLC-beta3 (human) inhibition, primary screen | inhibition, % at 12.2 µM | AID 720704 | 0.18% of 370,000 active | Purified PLC-beta3, fluorogenic substrate, fluorescence | Q01970; in the data active = inhibition above about 11%;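 note: 0% = median of compound wells on plate and 100% = full blocker control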
# sPLA2-III inh: Blocks human group III sPLA2 activity; Q9NZ20; QFRET BODIPY PC-A2 liposome hydrolysis, fluorescence; inhibition, % at 12.2 µM; 0.56% of 370,000 active;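 active = inhibition above mean plus 3 SD of compounds lying within the high and low control bounds, cut at about 19% in these data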;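 note: 0% = median of test compound wells and 100% = no enzyme DMSO wells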
# PLCg1 inh: blocks human PLC-gamma1 enzyme activity. P19174. purified PLC-gamma1, fluorogenic substrate, fluorescence. inhibition, % at 12.2 µM. 0.84% of 370,000 active; in the data active = inhibition above about 9.5%
# hGIII sPLA2 conf: human GIII-sPLA2 inhibition, confirmation | shares compounds with sPLA2-III inh | recombinant hGIII-sPLA2, BODIPY PC-A2 QFRET fluorescence | inhibition, % at 12.2 µM | 34% of 2,000 active | AID 743280;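 active = mean inhibition across triplicates above the hit cutoff set in the earlier primary screen, cut at about 19% in these data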;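 note: 0% = enzyme with DMSO and 100% = DMSO wells lacking enzyme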
# 535nm interf: 535nm fluorescence interference, HGIII-sPLA2 counter-screen. shares compounds with sPLA2-III inh. BODIPY FL product fluorescence interference, QFRET. inhibition, % at 12.2 µM. 8.5% of 2,000 active;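 active = average inhibition above the solvent-only control mean plus 3 SD, cut at about 6% in these data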;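 note: 0% = DMSO with substrate plus product and 100% = DMSO with substrate alone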
# BODIPY interf DR: 535nm optical interference dose response, HGIII-sPLA2 counter-screen; 240 tested, under 10 active; shares compounds with sPLA2-III inh; IC50, µM; BODIPY FL product fluorescence interference, cell-free;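 active = IC50 at or below 10 µM; inactive = IC50 above 10 µM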
# * = called active by the depositor; nt = no result shown. Sampled rows, rich in hits. Any-hit rate of the full collection: about 3.9%.
SMILES,CR mimetic SO,HIF act,AHR activator,PLC-beta3 inh,sPLA2-III inh,PLCg1 inh,hGIII sPLA2 conf,535nm interf,others
CC1(c2cc(F)ccc2F)NC(=O)N(CC(=O)Nc2cccc(S(=O)(=O)N3CCCC3)c2)C1=O (stereo not given),85.0,nt,-0.5,-2.4,-10.0,-0.5,nt,nt,
Cc1cc2oc(=O)cc(Cn3nnc(-c4ccc(Cl)cc4)n3)c2cc1C(C)C,92.2,-0.5,1.3,nt,nt,nt,nt,nt,
CC(=O)Nc1c(C)ccc(CNC(=O)COc2ccc(F)cc2)c1C,91.5,-0.1,5.7,3.1,-3.9,2.9,nt,nt,
OCC1OC2C(NC(=S)N2c2ccccc2)C(O)C1O (stereo not given),nt,nt,nt,5.4,-1.8,-2.2,nt,nt,
CCOc1ccccc1NC(=O)C(OC(=O)c1ccccc1O)c1ccccc1 (stereo not given),87.9,0.7,6.6,-1.2,22.4*,-0.5,-18.1,-11.2,
COc1ccc(CCC(=O)NNC(=S)Nc2cccc(C(C)=O)c2)cc1,103.4,0.0,5.2,1.2,20.2*,-4.2,27.8*,0.8,BODIPY interf DR=>122
COc1ccc(CCN2C(=NC(=O)C(C)C)SC3CS(=O)(=O)CC32)cc1OC (stereo not given),102.3,0.0,4.0,-5.6,0.6,3.7,nt,nt,
CCn1cc(C2=NC(CCSC)CO2)c2ccccc21 (stereo not given),95.2,-0.1,11.1,-2.2,-4.0,-0.5,nt,nt,
O=C(/C=C/c1ccc2c(c1)OCO2)NCc1ccco1,119.7,0.9,40.4,-56.9,19.9*,-56.7,-2.1,-6.0,
CCCCC(=O)NC(c1ccc(N(C)C)cc1)c1ccc2cccnc2c1O (stereo not given),90.0,88.6*,1.5,-4.8,38.2*,-3.6,26.2*,-6.8,
O=C(NNC(=O)c1cc2ccccc2cc1O)Nc1ccc(Br)cc1,108.7,0.2,5.3,-80.3,30.9*,-56.6,31.2*,6.2*,
COc1ccc(CC(=O)NNC(=O)CSc2nnc(Cc3ccc(OC)cc3)n2-c2ccccc2)cc1,88.0,0.0,0.8,-0.1,-13.8,-2.6,nt,nt,
CCOC(=O)c1cc(N)cc([N+](=O)[O-])c1,100.9,0.1,1.2,1.3,23.4*,4.1,2.5,-3.6,
CCOC(=O)C1C(c2ccc(C)o2)NC(=O)NC1(O)C(F)(F)F (stereo not given),104.8,-0.5,3.8,-10.0,19.6*,-2.2,0.4,-4.2,
Cc1cc(Cl)ccc1NC(=O)COC(=O)c1c(C)noc1C,102.9,nt,2.1,-1.4,4.7,0.4,nt,nt,
CCCN1/C(=C2/SC(=S)N(CC)C2=O)C=Cc2ccccc21,116.9,0.0,-1.8,3.0,14.4,1.5,nt,nt,
O=C(NN1C(=O)c2ccccc2C1=O)C1C2CCCCC21 (stereo not given),98.1,0.1,3.0,-0.8,-1.6,-2.8,nt,nt,
O=C(NCc1cccnc1)c1ccc(COc2ccc(Cl)cc2Cl)o1,101.5,-1.1,19.8,2.4,-0.7,1.4,nt,nt,
CC(C)(Oc1ccc(Cl)cc1)C(=O)NC1CC1,89.4,0.0,0.6,-6.8,21.2*,-1.0,-3.0,-2.1,
COc1ccc(C)cc1NC(=O)NNC(=O)c1cc2ccccc2cc1O,79.5,0.2,14.4,-168.1,14.5,-125.5,nt,nt,
Cc1ccc(C(=O)Nc2sc(C)c(C)c2C(=O)c2ccccc2)cc1,95.7,-0.3,-6.0,5.2,23.3*,2.8,-4.3,-6.0,
O=C(Nc1cccnc1)c1ccc(Oc2ccccc2)cc1,81.6,3.4,-1.7,-1.3,-12.1,-0.4,nt,nt,
O=C(NCc1cccs1)c1cnn2cccnc12,110.4,-0.7,1.6,-138.1,24.3*,-121.1,-4.8,-4.6,
CCN(C(=O)COC(=O)CNC(=O)c1ccc(C)cc1)c1c(N)n(Cc2ccccc2)c(=O)[nH]c1=O,88.0,nt,-0.7,-7.8,6.2,0.3,nt,nt,
CCOc1ccc(-c2cc(C(C)=O)c3n(c2=O)CCC3)cc1,nt,nt,nt,-32.2,4.1,-28.1,nt,nt,
SMILES,CR mimetic SO,HIF act,AHR activator,PLC-beta3 inh,sPLA2-III inh,PLCg1 inh,hGIII sPLA2 conf,535nm interf,others
O=c1[nH]n(Cc2ccccc2)c2ccccc12,100.5,-0.2,3.4,-98.2,20.3*,-81.6,6.5,-2.5,
O=C(COc1ccccc1Cl)N1CCCC1,104.1,0.0,3.5,1.1,2.0,1.1,nt,nt,
CCOC(=O)C(=NC(C)CC)NNc1cccc(C(F)(F)F)c1 (stereo not given),99.9,0.3,1.6,-36.8,23.7*,-26.4,34.8*,1.2,BODIPY interf DR=>122
COc1ccc(N/N=C/c2c(C(=O)O)ccc3ccccc23)cc1,86.3,50.1*,12.5,-77.3,19.3*,-48.8,10.6,-6.2,
COc1cc(CNC23CC4CC(CC(C4)C2)C3)ccc1OCc1ccccc1,113.5,-0.2,2.0,1.8,21.6*,3.6,-8.2,-32.9,
CN(c1ccc(Br)cc1)S(=O)(=O)c1ccc2[nH]cc(C(=O)NCCN3CCOCC3)c(=O)c2c1,97.0,0.2,10.3,-2.3,-6.2,-2.1,nt,nt,
O=C(N/N=C/c1c[nH]c2ccc(Br)cc12)c1ccn(Cc2ccc(Cl)cc2)n1,86.9,-0.4,7.2,-8.3,-6.8,-5.8,nt,nt,
CC(=O)c1ccc(OCC(=O)Nc2ccc(N3CCCCC3)cc2)cc1,77.4,nt,-1.5,-7.0,-0.1,-0.5,nt,nt,
COc1ccc(CN2C[C@@H](CO)O[C@@H](n3cnc4c(N5CCOCC5)ncnc43)C2)cc1,nt,nt,nt,-1.3,20.0*,-0.4,-3.5,-18.6,
O=S1(=O)c2c(cccc2N2CC[C@H](O)C2)O[C@H]2CCN1C2,nt,nt,nt,-1.6,7.8,-3.0,nt,nt,
C/C(=N\NC(=O)CSCc1ccc([N+](=O)[O-])cc1)c1ccccc1O,112.2,0.4,-1.8,-1.5,20.9*,-4.2,13.8,-7.5,
COc1cccc(C(=O)Oc2cc3c4c(c2)C(C)=CC(C)(C)N4C(=O)C3=O)c1,108.9,1.9,11.1,-2.3,32.0*,2.8,53.4*,2.9,BODIPY interf DR=>122
COc1ccc(/C=N/NC(=O)c2cccc(C(=O)N/N=C/c3ccc(OC)cc3)n2)cc1,102.8,2.4,5.3,-9.9,-0.9,-1.2,nt,nt,
CCS(=O)(=O)N1CCC(C(=O)NCc2cccnc2)CC1,106.9,-0.3,1.0,-3.7,20.5*,-0.2,-1.9,-1.6,
Oc1c(CN2CCCCC2)ccc2cccnc12,nt,nt,nt,-3.9,20.7*,-6.2,0.9,-44.3,
CCCCn1c(-c2nn(C)c(C)c2Cl)n[nH]c1=S,101.5,0.1,1.3,0.3,19.8*,1.3,24.0*,-3.7,
CC(/C=C1\SC(=S)N(CCC(=O)Nc2ccc(O)cc2)C1=O)=C\c1ccccc1,101.6,0.5,-0.8,-6.0,19.2*,4.8,-3.2,4.2,
Cc1cccc(OCCN2C(=O)C(=O)c3cc(C)ccc32)c1,106.6,0.7,0.6,-7.9,23.9*,0.2,21.3*,-1.3,
CCCCN(CCCC)S(=O)(=O)c1c(C)[nH]c(=O)[nH]c1=O,84.9,-0.6,0.1,3.1,-0.1,-1.8,nt,nt,
